# Anthrax LF prot = Bacillus anthracis LF protease inhibitors, primary screen, biochemical, multiplex microsphere, MLPCN library; Lethal factor (Bacillus anthracis), P15917; multiplex microsphere protease cleavage assay; inhibition, % at 10 µM; 0.12% of 360,000 active; AID 588501, 2011; note: plate controls were buffer without enzyme for full effect and enzyme alone for no effect
# Target sequence (P15917 whole entry, looked up): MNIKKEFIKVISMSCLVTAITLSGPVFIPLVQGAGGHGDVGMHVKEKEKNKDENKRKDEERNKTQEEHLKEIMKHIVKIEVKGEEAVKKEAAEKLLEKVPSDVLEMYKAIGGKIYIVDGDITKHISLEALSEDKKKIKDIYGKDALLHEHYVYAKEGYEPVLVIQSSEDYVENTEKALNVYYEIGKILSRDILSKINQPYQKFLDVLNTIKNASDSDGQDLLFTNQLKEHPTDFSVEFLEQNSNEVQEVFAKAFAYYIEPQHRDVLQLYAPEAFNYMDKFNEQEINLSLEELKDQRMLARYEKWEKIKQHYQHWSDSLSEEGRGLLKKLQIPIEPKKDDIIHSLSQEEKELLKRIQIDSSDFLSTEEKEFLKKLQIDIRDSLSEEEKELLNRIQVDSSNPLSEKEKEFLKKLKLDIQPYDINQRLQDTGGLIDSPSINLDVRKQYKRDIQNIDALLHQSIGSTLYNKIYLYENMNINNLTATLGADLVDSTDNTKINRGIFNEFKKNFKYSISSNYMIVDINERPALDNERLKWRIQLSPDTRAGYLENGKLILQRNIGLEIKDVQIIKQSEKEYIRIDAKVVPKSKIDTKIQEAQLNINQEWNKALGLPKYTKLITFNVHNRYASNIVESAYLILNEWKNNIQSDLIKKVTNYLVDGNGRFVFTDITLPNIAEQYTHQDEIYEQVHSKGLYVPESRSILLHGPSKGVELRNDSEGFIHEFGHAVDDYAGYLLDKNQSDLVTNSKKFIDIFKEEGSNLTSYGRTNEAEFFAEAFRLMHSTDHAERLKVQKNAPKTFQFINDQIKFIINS
# BoNT F protease = BoNT/F light chain protease inhibitors, primary screen, biochemical, flow cytometry, MLPCN library. Botulinum neurotoxin type F light chain protease (Clostridium botulinum). Multiplex microsphere protease cleavage assay. inhibition, % at 10 µM. 0.22% of 360,000 active; in the data active = inhibition above about 35%, passing the limit was not always enough; inconclusive = no clear call, values can overlap the other calls; note: plate controls were buffer without enzyme for full effect and enzyme alone for no effect
# Autofluor counter = flagged as autofluorescent in microsphere protease counterscreen; compound autofluorescence counterscreen, microsphere flow cytometry; active compounds read high; fluorescence intensity (test concentration not listed); 3.1% of 360,000 active; AID 624483; in the data active = fluorescence intensity above about 16000; inconclusive = no clear call, values can overlap the other calls
# BoNT-A LC inh2 = BoNT/A light chain protease inhibitors, primary screen, biochemical, flow cytometry, MLPCN library; Botulinum neurotoxin type A light chain protease (Clostridium botulinum A str. ATCC 3502); multiplex microsphere protease substrate cleavage; inhibition, % at 10 µM; 0.17% of 360,000 active; AID 588499, 2011; note: plate controls were buffer without enzyme for full effect and enzyme alone for no effect
# BJeLR viability = MLPCN primary cell-based screen for lethality selective to Ras in HRASV12 cells; inhibition, % (concentration not given with the values); 0.17% of 300,000 active; BJeLR (HRASV12) viability, CellTiter-Glo ATP luminescence, 48 h; in the data active = inhibition above about 50%; inconclusive = no clear call, values can overlap the other calls
# Numbers without * were called inactive; ? = inconclusive; / = no result shown. A selection: hits, their analogues and other compounds. The true share with any hit is near 3.5%. Cut-off read from the data, not from the text of the source, unless noted: active = inhibition above about 30%; inconclusive = no clear call, values can overlap the other calls; inactive = below that.
SMILES,Anthrax LF prot,BoNT F protease,Autofluor counter,BoNT-A LC inh2,BJeLR viability
COc1ccc(CCNC(=O)CC2Nc3ccccc3NC2=O)cc1 (configuration not stated),-13,-8,6877,0,7
O=C1c2ccccc2NC2(CCCCC2)N1c1ccc(O)cc1,54*,156*,6978,5,4
O=C(Nc1c(C(=O)N2CCOCC2)cnn1-c1ccccc1)c1ccccc1F,0,-2,6084,-1,-6
NC(=O)c1ccc(SCC(=O)OCC(=O)N2CCN(C(=O)c3ccco3)CC2)c([N+](=O)[O-])c1,3,-3,5367,2,-9
COc1ccc(OC)c(C2=NOC(C(=O)Nc3ccccc3SC)C2)c1 (configuration not stated),6,-9,4527,0,1
O=C1/C(=C/c2cccc([N+](=O)[O-])c2)N2CCC1CC2,1,3,2260,1,-12
CCOC(=O)c1c(C)c(C(=O)NCCCN2CCCC2=O)c(C)n1CC,0,0,22714*,2,-1
CCC(=O)Nc1ccc(S(=O)(=O)Nc2cccc(C)c2)cc1OC,0,-3,23804*,-2,5
CC1(C)C(c2ccccc2)=NC(c2cccnc2)N1O (configuration not stated),0,0,21816*,?,1
COc1ccc(-c2nnc(N)s2)cc1,-6,-5,23923*,-1,/
CCOC(=O)c1c(C)c(C(=O)NCCOC)c(C)n1CC,-2,-1,23521*,1,3
COc1ccc(NC(=O)N(C)C[C@H]2OCCCC[C@@H](C)Oc3ccc(NC(=O)c4ccccc4)cc3C(=O)N([C@H](C)CO)C[C@@H]2C)cc1,3,-1,3525,0,/
C=CCSc1ncccc1C(=O)O,-3,-5,23263*,-3,-3
Cc1cc(C)c(C)c(S(=O)(=O)NCC(=O)N2CCCC2)c1C,-1,0,20412*,1,2
CN(C)c1ccc(C=C(C#N)C(=O)c2ccccc2)cc1Br,3,-2,5851,7,/
Cc1ccc(S(=O)(=O)N2CCN(c3nc(C(C)C)c4c(c3C#N)CC(C)(C)OC4)CC2)cc1,-1,7,22172*,4,-16
COc1cc(C(=O)OC(C)C(=O)Nc2ccc3c(c2)OCO3)ccc1OCc1c(C)noc1C (configuration not stated),2,-6,3864,1,12
O=C(Nc1ccc(F)c(Cl)c1)C1Cc2c(-c3ccccc3Oc3ccccc3)ccnc2O1 (configuration not stated),-1,-6,3557,0,/
COc1cccc(N(C(=O)CCl)C(C(=O)NCCc2ccccc2)c2cccs2)c1 (configuration not stated),-5,-2,10974,0,72*
O=C(COc1ccc(-c2ccccc2)cc1)N1CCN(S(=O)(=O)Cc2ccccc2)CC1,-4,1,16462*,0,0
O=C(Nc1ccn(Cc2c(F)c(F)cc(F)c2F)n1)c1ccc(COc2cc(Cl)ccc2Cl)o1,-2,4,22103*,3,-3
CC1(C)CC(=O)CC(C)(C)N1OC(=O)c1ccncc1,-13,-1,23714*,?,8
Nc1nc2c(ncn2[C@@H]2O[C@H](CNS(=O)(=O)C3CC3)[C@@H](O)[C@H]2O)c(=O)[nH]1,-6,-16,4390,0,/
Cc1ccc(Cl)cc1N1CCN(C(=O)CSc2nnc3n2C(C)(C)Cc2ccccc2-3)CC1,-6,-7,9334,-2,11
N#Cc1c(N)c(C(=O)c2ccccc2)n2c1CCC2,-1,-5,23949*,-3,0
SMILES,Anthrax LF prot,BoNT F protease,Autofluor counter,BoNT-A LC inh2,BJeLR viability
C[C@H](CO)N1C[C@H](C)[C@H](CN(C)S(=O)(=O)c2cccc(F)c2)OCc2ccccc2-c2c(n(C)c3ccccc23)C1=O,0,-8,3091,0,/
CC(=O)Nc1cccc(Oc2cnc3ccccc3n2)c1,-16,2,18766*,3,-11
Cc1nnc2ccc(N3CCC4(CC3)OCCO4)nn12,-1,2,23146*,?,-1
CCc1cc(/C(Cc2ccccn2)=N\Nc2ccccc2)c(O)cc1O,0,-2,4417,0,11
O=C(Nc1ccc2oc(-c3ccncc3)nc2c1)c1ccc2c(c1)OCCO2,-1,1,3854,-1,-3
Cc1ccc(-c2nnn(CC(=O)N(Cc3cccs3)C(C(=O)NC3CCCCC3)c3ccco3)n2)o1 (configuration not stated),-2,6,3220,0,8
OC(c1cccnc1)c1nc(-c2cccc(F)c2)cs1 (configuration not stated),-1,-3,4021,0,/
Cc1ccc(S(=O)(=O)CCC(=O)OCC(=O)NC(=O)c2ccccc2)cc1,-38,-244,40297*,-154,-7
CC1(CCc2ccccc2)NC(=O)N(CC(=O)Nc2ccc3c(c2)OCCO3)C1=O (configuration not stated),-6,4,4113,0,-2
Cc1cccc2nc(Cn3c(=O)n(CCC(=O)NCc4ccco4)c(=O)c4sccc43)cc(=O)n12,-2,9,20173*,10,-10
CCNC(=O)CP(=O)(c1ccccc1)c1ccccc1,-1,-8,3739,-1,6
N#Cc1cnc(NN)nc1,5,1,4485,-1,-7
COC(=O)C[C@@H]1C[C@H]2c3cc(NC(=O)Nc4ccccc4F)ccc3O[C@H]2[C@H](CO)O1,0,2,3875,0,/
O=C(COc1ccc(N2CC(C(=O)O)CC2=O)cc1)Nc1cccc(C(F)(F)F)c1 (configuration not stated),1,-1,23245*,?,6
c1ccc(-c2nc3nonc3nc2-c2ccccc2)cc1,-17,4,7942,1,-1
O=[N+]([O-])c1ccc(CN2CC(N3CCC(Cc4ccccc4)CC3)CS2(=O)=O)cc1 (configuration not stated),0,-11,2999,0,/
COCCn1c(=S)[nH]c2cc(C(=O)NCCCN3CCOCC3)ccc2c1=O,0,-2,22856*,-2,9
Cc1cc(C)n2nc3nc4c(cc3c2n1)CCCC4,2,6,19863*,?,19
Cc1cc(C)n(Cc2ccc(C(=O)O)cc2)n1,-4,-1,8262,-1,-6
O=C(NCCc1ccccc1)c1cc2ncc(Br)cn2n1,2,0,2715,1,6
Cc1ccc(CCNC(=O)CCNS(=O)(=O)c2ccc3c(c2)oc(=O)n3C)cc1,-4,-3,9981,0,3
C=CCSc1ncccc1C(=O)NCCc1ccc(Cl)cc1,-15,20,7097,1,-2
Cc1nn(C)cc1/C=N\NC(=O)c1ccc2c(c1)c(C)c(C)n2Cc1ccccc1,-3,-13,3162,-1,10
N#CC1=C2SCN(Cc3ccco3)CN2C(=O)CC1c1ccc(Cl)cc1 (configuration not stated),1,2,22500*,3,-5

# Bioassay records from PubChem.
